Test in all cases: NCI-60 one-dose screen, 48 h (100 = growth as untreated, 0 = no growth, -100 = all killed)
In one test the test system is NCI-H226 lung. The conditions noted are these: 10 µM unless noted.
Another test has as its system HOP-92 NSCLC. The conditions noted are these: 10 µM unless noted.
The test system of the next test is NCI-H522 lung. The conditions noted are these: 10 µM unless noted.
For the next test, the system named is COLO 205 colon. The conditions noted are these: 10 µM.
The test system of the next test is HT29 colon. As to conditions: 10 µM unless noted.
Another test relates to SNB-75 CNS. The conditions noted are these: 10 µM unless noted.
The next test concerns PC-3 prostate. As to conditions: 10 µM unless noted.
Another test concerns SK-MEL-5 melanoma. As to conditions: 10 µM unless noted.
The subject of the next test is EKVX NSCLC. The conditions noted are these: 10 µM unless noted.
In the next test the test system is CAKI-1 renal. The conditions noted are these: 10 µM unless noted.
In a further test the test system is CCRF-CEM leukemia. As to conditions: 10 µM unless noted.
In a further test the test system is RPMI-8226 leukemia. As to conditions: 10 µM unless noted.
The test system of the next test is OVCAR-3 ovarian. The conditions noted are these: 10 µM unless noted.
The subject of another test is HS 578T breast. As to conditions: 10 µM unless noted.
In another test the test system is MALME-3M melanoma. The conditions noted are these: 10 µM unless noted.
A further test deals with OVCAR-5 ovarian. As to conditions: 10 µM unless noted.
The next test deals with MCF7 breast. As to conditions: 10 µM unless noted.
The subject of a further test is IGROV1 ovarian. As to conditions: 10 µM.

The panel holds about 83,000 compounds, 20% with a hit somewhere; the sample as a whole holds those more often.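 Cells were grown in 96-well plates and exposed to the test compound at a single concentration for 48 hours; results are reported as percent growth, with values below 10 considered active.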 Values without a mark were called inactive. The source made the active and inactive calls.

As for `NCCc1cc(O)c(O)cc1O`, the growth is 99.1% in the test with NCI-H226 lung; 85.4% with HOP-92 NSCLC; -11.5% (active) with NCI-H522 lung; 106% in the test with COLO 205 colon; 98.8% with HT29 colon; 95.9% in the test with SNB-75 CNS. Besides, the growth in the test on PC-3 prostate was 82.3%; in the test on SK-MEL-5 melanoma, 98.5%; with EKVX NSCLC it was 102%; with CAKI-1 renal, 100%; with CCRF-CEM leukemia, 65.7%; in the test on RPMI-8226 leukemia, 48.4%. The growth was 111% in the test on OVCAR-3 ovarian and 120% in the test on HS 578T breast.
Regarding `CC(=O)O[C@H]1CCC2C3CCC4=C/C(=N/O)CCC4(C)C3CCC21C` (some centres undefined), the growth is 98.1% in the test on NCI-H226 lung; 89.8% with HOP-92 NSCLC; 83.2% in the test with NCI-H522 lung; 94.3% in the test on MALME-3M melanoma; 76% in the test with HT29 colon; 96.4% in the test on SNB-75 CNS. Besides, the growth with SK-MEL-5 melanoma was 87.4%; with EKVX NSCLC it was 88.5%; in the test with CAKI-1 renal, 80.5%; in the test on RPMI-8226 leukemia, 89.4%; in the test on OVCAR-5 ovarian, 99.5%; with OVCAR-3 ovarian, 107%. The growth in the test with HS 578T breast is 55.2%; in the test on MCF7 breast, 110%.
As for `Oc1ccc2c3c1O[C@H]1c4[nH]c5ccccc5c4C[C@@]4(O)C(C2)N(CC2CC2)CC[C@]314`, the growth in the test on NCI-H226 lung was 94.4%; in the test on COLO 205 colon it was 96.9%; in the test on MALME-3M melanoma, 122%; with PC-3 prostate, 88.1%; with SK-MEL-5 melanoma, 96.4%; in the test on CAKI-1 renal it was 92.3%. In addition, the growth was 89.7% with CCRF-CEM leukemia; 106% in the test with OVCAR-5 ovarian; 97.5% in the test with IGROV1 ovarian; 89.1% in the test with OVCAR-3 ovarian; 92.1% with HS 578T breast; 99.7% in the test with MCF7 breast.
As for `CCCCCCCCCCCCOc1ccc(C(=O)Oc2ccc(CSP3(=O)OCC4OC(n5cnc6c(N)ncnc65)C(F)C4OP(=O)(O)OCC4OC(n5ccc(=O)[nH]c5=O)C(F)C4O3)cc2)cc1` (centres undefined), the growth is 85.5% in the test on NCI-H226 lung; 69.4% in the test with NCI-H522 lung; 114% in the test with MALME-3M melanoma; 78.8% in the test with HT29 colon; 100% in the test with PC-3 prostate; 109% in the test with SK-MEL-5 melanoma. Besides, the growth was 107% in the test on EKVX NSCLC; 68.3% with CCRF-CEM leukemia; 72.2% in the test on RPMI-8226 leukemia; 115% in the test with OVCAR-5 ovarian; 97% with IGROV1 ovarian; 98.2% in the test on OVCAR-3 ovarian. Further, the growth with HS 578T breast is 117%; in the test on MCF7 breast, 93.4%.
`CC1(CF)NC(=O)NC1=O` (centres undefined): the growth is 119% in the test with NCI-H226 lung; 84.4% in the test on HOP-92 NSCLC; 122% in the test with NCI-H522 lung; 114% with COLO 205 colon; 101% in the test with PC-3 prostate; 114% in the test with SK-MEL-5 melanoma. Moreover, the growth with EKVX NSCLC was 104%; with CAKI-1 renal it was 122%; with CCRF-CEM leukemia, 95.7%; in the test with RPMI-8226 leukemia, 108%; with OVCAR-3 ovarian it was 115%; in the test with HS 578T breast, 108%.
Turning to `c1ccc2nc(OCCN3CC3)ccc2c1`, the growth in the test on NCI-H226 lung is 83.1%; with COLO 205 colon, 68.1%; with MALME-3M melanoma, 113%; in the test on HT29 colon it was 43.8%; with SNB-75 CNS, 77%; in the test with EKVX NSCLC, 80.7%. Also, the growth in the test on CAKI-1 renal was 90.8%; in the test with CCRF-CEM leukemia, 31.7%; in the test with RPMI-8226 leukemia, 9.61% (active); in the test on OVCAR-3 ovarian, 74.3%; in the test on HS 578T breast, 98.3%.
`COc1cc[c]([Hg][Cl])cc1`: the growth in the test with NCI-H226 lung was 100%; in the test with HOP-92 NSCLC, 90.1%; in the test with MALME-3M melanoma, 47.3%; in the test on SNB-75 CNS it was 50.5%; in the test with PC-3 prostate, 77.6%; in the test with SK-MEL-5 melanoma it was 30.5%. Further, the growth in the test with EKVX NSCLC was 76.3%; with CAKI-1 renal, 78.6%; in the test with CCRF-CEM leukemia, -20.8% (active); in the test with RPMI-8226 leukemia, 41.5%; in the test with OVCAR-5 ovarian, 105%; in the test on IGROV1 ovarian, 15.1%. Moreover, the growth in the test with OVCAR-3 ovarian is -71.5% (active); in the test with HS 578T breast, 30.5%; with MCF7 breast it was 27.9%.
On to `Nc1c(Br)cc([N+](=O)[O-])cc1[N+](=O)[O-]`, for which the growth was 92.9% with NCI-H226 lung; 120% in the test with HOP-92 NSCLC; 105% in the test on NCI-H522 lung; 103% with HT29 colon; 99.2% with SNB-75 CNS; 93.6% in the test with EKVX NSCLC. Further, the growth with CAKI-1 renal was 92.8%; with CCRF-CEM leukemia it was 118%; in the test on OVCAR-5 ovarian it was 106%; in the test with OVCAR-3 ovarian, 108%; in the test on HS 578T breast it was 106%.
In the case of `Cc1cccc(N=C2c3cc([N+](=O)[O-])ccc3-c3c2cc([N+](=O)[O-])cc3[N+](=O)[O-])c1`, the growth with NCI-H226 lung was 80.1%; with COLO 205 colon, 98.5%; in the test on HT29 colon it was 21.3%; with SNB-75 CNS it was 84.4%; in the test with SK-MEL-5 melanoma it was 71%; in the test with EKVX NSCLC, 75.4%. Further, the growth is 67.8% in the test on CAKI-1 renal; 21.4% in the test with CCRF-CEM leukemia; -8.81% (active) with RPMI-8226 leukemia; 50.4% in the test with OVCAR-3 ovarian; 101% in the test with HS 578T breast; 21.3% with MCF7 breast.
As to `CCN(CC)c1ccc(C=C2C(=O)NC(=S)NC2=O)cc1`, the growth in the test on NCI-H226 lung is 85.5%; in the test with NCI-H522 lung it was 86.5%; in the test on COLO 205 colon, 104%; with MALME-3M melanoma it was 123%; with HT29 colon it was 92.2%; in the test on SNB-75 CNS, 75.8%. Further, the growth in the test on SK-MEL-5 melanoma was 93.4%; in the test on EKVX NSCLC it was 99.5%; with CCRF-CEM leukemia, 38.9%; in the test on RPMI-8226 leukemia it was -18.9% (active); with OVCAR-5 ovarian, 95.1%; in the test on IGROV1 ovarian, 100%. Further, the growth in the test on OVCAR-3 ovarian was 80.6%; with MCF7 breast, 60.3%.
For `CC1(C)CC(=O)CC(C)(C)N1N=O`, the growth is 104% in the test with NCI-H226 lung; 96.2% in the test on COLO 205 colon; 130% in the test on MALME-3M melanoma; 111% with SK-MEL-5 melanoma; 112% with EKVX NSCLC; 99.9% in the test with CAKI-1 renal. Further, the growth in the test on OVCAR-5 ovarian was 104%; in the test on OVCAR-3 ovarian, 101%; with MCF7 breast, 97.9%.
Turning to `C=CCC1(CC)C(=O)NC(=S)NC1=O`, the growth was 104% in the test with NCI-H226 lung; 80.6% in the test on HOP-92 NSCLC; 93.5% with NCI-H522 lung; 97.3% in the test on COLO 205 colon; 108% in the test on MALME-3M melanoma; 98% in the test on HT29 colon. The growth was 104% with SNB-75 CNS; 96.8% in the test on PC-3 prostate; 95.7% in the test on SK-MEL-5 melanoma; 105% with EKVX NSCLC; 96.8% in the test on CAKI-1 renal; 100% in the test on CCRF-CEM leukemia. The growth with OVCAR-5 ovarian is 101%; in the test on IGROV1 ovarian it was 107%; with HS 578T breast, 102%; with MCF7 breast it was 103%.

For the origin of these results see PubChem BioAssay (NCI).
